The record followed here is PubChem BioAssay (EPA / NIEHS).

Results filed as inconclusive are left out. Activity calls are given as the source filed them. How the source made its calls, unless noted: active means hit-call score of the fitted dose curve at least 0.9, where 1 is the maximum; inactive means score below 0.9.

For experiment [1], the target named is human RAR-related Orphan Receptor beta (RORb), RORB (gene 6096) (UniProt Q92753). The experiment is described as follows: ATG_RORb_TRANS: Attagene TRANS-FACTORIAL HepG2 Assay for human RAR-related Orphan Receptor beta (RORb) (AID 2283010; active means hit-call score of the fitted dose curve at least 0.9, where 1 is the maximum). The gist of the method:
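Read-out is reporter mRNA induction, quantified by RT-PCR with fluorescent capillary electrophoresis, 24 h post-dose in transiently transfected HepG2 expressing exogenous NR-Gal4 chimera. Activity fitted upward versus DMSO.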

In experiment [2] the target is human RAR-related Orphan Receptor gamma (RORg), RORC (gene 6097) (UniProt P51449). The experiment is described as follows: ATG_RORg_TRANS: Attagene TRANS-FACTORIAL HepG2 Assay for human RAR-related Orphan Receptor gamma (RORg) (AID 2283011; active means hit-call score of the fitted dose curve at least 0.9, where 1 is the maximum). The gist of the method: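 Readout: reporter transcript induction (RT-PCR, fluorescent primer extension, capillary electrophoresis) after 24 h compound exposure of transiently transfected HepG2 cells carrying a RORg-Gal4 chimera and GAL4-UAS reporters; DMSO served as baseline, with increasing signal fitted.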

The target of experiment [3] is Retinoic acid receptor RXR-alpha (Homo sapiens) (UniProt P19793). As to the kind of experiment: ATG_RXRa_TRANS: Attagene TRANS-FACTORIAL HepG2 Assay for human Retinoid X Receptor alpha (RXRa) (AID 2283012; active means hit-call score of the fitted dose curve at least 0.9, where 1 is the maximum). The gist of the method: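 TRANS format reporting activity of exogenous RXRa-Gal4 chimera in transiently transfected HepG2, 24 h exposure. Reporter transcripts quantified by RT-PCR with capillary electrophoresis, with gain of signal scored relative to DMSO.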

Experiment [4] addresses human Retinoid X Receptor beta (RXRb), RXRB (gene 6257) (UniProt P28702). The experiment is described as follows: ATG_RXRb_TRANS: Attagene TRANS-FACTORIAL HepG2 Assay for human Retinoid X Receptor beta (RXRb) (AID 2283013; active means hit-call score of the fitted dose curve at least 0.9, where 1 is the maximum). The gist of the method: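 Readout is reporter transcript induction after 24 h dosing. It is measured by RT-PCR of total RNA followed by fluorescent capillary electrophoresis. HepG2 liver cells carry transfected multiple reporter units driven by an exogenous RXRb-Gal4 fusion; activity is relative to DMSO.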

Experiment [5] concerns the target human Thyroid Receptor alpha (THRa1), THRA (gene 7067) (UniProt P10827). The experiment is described as follows: ATG_THRa1_TRANS: Attagene TRANS-FACTORIAL HepG2 Assay for human Thyroid Receptor alpha (THRa1) (AID 2283014; active means hit-call score of the fitted dose curve at least 0.9, where 1 is the maximum). The gist of the method: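 HepG2 cells transiently transfected with multiplexed GAL4-UAS reporter units for exogenous chimeric THRa1-Gal4; reporter mRNA measured 24 h after dosing by RT-PCR, 6-FAM labelling, HpaI digestion and capillary electrophoresis. Gain-of-signal fitted versus DMSO baseline.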

Experiment [6] deals with human Vitamin D Receptor (VDR), VDR (gene 7421) (UniProt P11473). As to the kind of experiment: ATG_VDR_TRANS: Attagene TRANS-FACTORIAL HepG2 Assay for human Vitamin D Receptor (VDR) (AID 2283022; active means hit-call score of the fitted dose curve at least 0.9, where 1 is the maximum). The gist of the method:
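HepG2 cells were transiently transfected with multiple GAL4-UAS reporter units, so signal reflects exogenous chimeric receptor-Gal4 activity. After 24 h compound exposure, reporter mRNA was measured by RT-PCR, fluorescent labelling and capillary electrophoresis, fitted for gain of signal versus DMSO.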

Read-out in experiment [7]: Interleukin-1 alpha (IL1a), IL1A (gene 3552)
As to the kind of experiment: BSK_BE3C_IL1a: BioMAP Diversity Plus: BE3C Assay for Interleukin-1 alpha (IL1a) Biomarker Activity (AID 2283016). Conditions: primary human bronchial epithelial cells; actives raise or lower the signal. The gist of the method: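 IL-1a measured by ELISA after 24 h treatment of human primary bronchial epithelial cells, with gain or loss of signal fitted versus DMSO. Parallel cultures stained with SRB gauge overt cytotoxicity.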

Read-out in experiment [8]: Monocyte Chemoattractant Protein-1 (MCP1), CCL2 (gene 6347)
As to the kind of experiment: BSK_3C_MCP1: BioMAP Diversity Plus: 3C Assay for Monocyte Chemoattractant Protein-1 (MCP1) Biomarker Activity (AID 2283017). Conditions: primary human endothelial cells (HUVEC); actives raise or lower the signal. The gist of the method: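 Primary human umbilical vein endothelial cells (3C system) were exposed to test chemical for 24 h, after which MCP-1 was quantified by ELISA. Activity was fitted bidirectionally against DMSO as negative control and baseline.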

Read-out in experiment [9]: Monocyte Chemoattractant Protein-1 (MCP1), CCL2 (gene 6347)
The experiment is described as follows: BSK_4H_MCP1: BioMAP Diversity Plus: 4H Assay for Monocyte Chemoattractant Protein-1 (MCP1) Biomarker Activity (AID 2283018). Conditions: primary human endothelial cells (HUVEC); actives raise or lower the signal. The gist of the method:
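ELISA of MCP-1 (CCL2) 24 h after chemical dosing of HUVEC in the BioMAP 4H system. Gain or loss versus DMSO fitted; parallel SRB staining (560 nm) tracked overt cytotoxicity.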

Read-out in experiment [10]: Human Leukocyte Antigen - DR isotype (HLADR), HLA-DRA (gene 3122)
The experiment is described as follows: BSK_3C_HLADR: BioMAP Diversity Plus: 3C Assay for Human Leukocyte Antigen - DR isotype (HLADR) Biomarker Activity (AID 2283019). Particulars: primary human endothelial cells (HUVEC); actives raise or lower the signal. The gist of the method: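 Primary human umbilical vein endothelial cells (3C system) were dosed with compound and cell-surface HLA-DR was quantified by ELISA at 24 h. Activity was fitted bidirectionally against DMSO as negative control and baseline.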

Read-out in experiment [11]: Interleukin-8 (IL8), CXCL8 (gene 3576)
The experiment is described as follows: BSK_3C_IL8: BioMAP Diversity Plus: 3C Assay for Interleukin-8 (IL8) Biomarker Activity (AID 2283020). Particulars: primary human endothelial cells (HUVEC); actives raise or lower the signal. The gist of the method: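 IL-8 was measured by ELISA in HUVEC cultures 24 h after chemical dosing, with gain or loss of signal fitted relative to DMSO. Parallel SRB total-protein staining tracked overt cytotoxicity.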

Read-out in experiment [12]: Monokine induced gamma interferon (MIG), CXCL9 (gene 4283)
As to the kind of experiment: BSK_3C_MIG: BioMAP Diversity Plus: 3C Assay for Monokine induced gamma interferon (MIG) Biomarker Activity (AID 2283021).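 On AC50: MIG protein level measured by immunoassay in the treated endothelial cultures.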 Conditions: primary human endothelial cells (HUVEC); actives raise or lower the signal. The gist of the method: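 ELISA measurement of MIG in human umbilical vein endothelial cells 24 h after treatment. Cytotoxicity tracked by SRB staining in parallel cultures; gain or loss of signal fitted relative to DMSO.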

The nature of experiment [13]: BSK_3C_SRB: Viability Assessment in the BioMAP Diversity Plus: 3C Assay (AID 2283023).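 Further: fitted both ways against DMSO so a hit may be signal rise or drop.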 Conditions: primary human endothelial cells (HUVEC). The gist of the method: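 Primary human umbilical vein endothelial cells in the 3C system were read 24 h after compound dosing. Total protein was stained with 0.1% sulforhodamine B after 10% TCA fixation and read at 560 nm, with bidirectional fitting against DMSO as baseline.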

Read-out in experiment [14]: Matrix Metallopeptidase 1 (MMP1), MMP1 (gene 4312)
The experiment is described as follows: BSK_BE3C_MMP1: BioMAP Diversity Plus: BE3C Assay for Matrix Metallopeptidase 1 (MMP1) Biomarker Activity (AID 2283024). Conditions: primary human bronchial epithelial cells; actives raise or lower the signal. The gist of the method: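 ELISA measurement of MMP-1 after 24 h compound exposure of primary human bronchial epithelial cells. Changes in either direction fitted relative to DMSO; parallel SRB staining checked overt cytotoxicity.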

Experiment [15] in a line: BSK_3C_Vis: BioMAP Diversity Plus: 3C Assay for Morphology Visualization (AID 2283025).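 Further: fitted both ways so gain or loss versus DMSO counts.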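 On AC50: light microscopy image of cell morphology used as background control.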 Conditions: primary human endothelial cells (HUVEC). The gist of the method: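 Light-microscopy visualization of HUVEC cultures at 24 h post-treatment, with DMSO as baseline for bidirectional fitting.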
Read-out in experiment [16]: Pselectin, SELP (gene 6403)
As to the kind of experiment: BSK_4H_Pselectin: BioMAP Diversity Plus: 4H Assay for Pselectin Biomarker Activity (AID 2283026). Conditions: primary human endothelial cells (HUVEC); actives raise or lower the signal. The gist of the method: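 ELISA of surface P-selectin on HUVEC, 24 h after dosing, with parallel SRB staining (0.1% after 10% TCA fixation, 560 nm) for overt cytotoxicity. Activity fitted in both directions relative to DMSO.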

Experiment [17] can be described thus: BSK_4H_SRB: Viability Assessment in the BioMAP Diversity Plus: 4H Assay (AID 2283027).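 Further: cells exposed to compound for 24 h before staining.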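 On AC50: curves fitted both ways versus DMSO so AC50 may be loss or gain.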 Conditions: primary human endothelial cells (HUVEC). The gist of the method:
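HUVEC, 24 h post-dose; 10% TCA fix, 0.1% SRB stain, A560 nm. Total protein = overt cytotoxicity, parallel to biomarker read. Bidirectional fit vs DMSO baseline.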

Experiment [18] can be described thus: BSK_BE3C_SRB: Viability Assessment in the BioMAP Diversity Plus: BE3C Assay (AID 2283028). Conditions: primary human bronchial epithelial cells. The gist of the method:
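Human primary bronchial epithelial cells were exposed to test chemicals for 24 h. Total protein in parallel cultures was then measured by staining with 0.1% sulforhodamine B after 10% TCA fixation, with absorbance read at 560 nm. Activity was fitted bidirectionally against DMSO.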

Read-out in experiment [19]: Thrombomodulin, THBD (gene 7056)
The experiment is described as follows: BSK_3C_Thrombomodulin: BioMAP Diversity Plus: 3C Assay for Thrombomodulin Biomarker Activity (AID 2283029). Particulars: primary human endothelial cells (HUVEC); actives raise or lower the signal. The gist of the method: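 ELISA measurement of thrombomodulin on HUVEC surface 24 h after chemical dosing; activity fitted in both directions relative to DMSO vehicle.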

Chain of human RAR-related Orphan Receptor gamma (RORg), RORC (gene 6097) (P51449 whole entry, looked up, the tested form may be a part): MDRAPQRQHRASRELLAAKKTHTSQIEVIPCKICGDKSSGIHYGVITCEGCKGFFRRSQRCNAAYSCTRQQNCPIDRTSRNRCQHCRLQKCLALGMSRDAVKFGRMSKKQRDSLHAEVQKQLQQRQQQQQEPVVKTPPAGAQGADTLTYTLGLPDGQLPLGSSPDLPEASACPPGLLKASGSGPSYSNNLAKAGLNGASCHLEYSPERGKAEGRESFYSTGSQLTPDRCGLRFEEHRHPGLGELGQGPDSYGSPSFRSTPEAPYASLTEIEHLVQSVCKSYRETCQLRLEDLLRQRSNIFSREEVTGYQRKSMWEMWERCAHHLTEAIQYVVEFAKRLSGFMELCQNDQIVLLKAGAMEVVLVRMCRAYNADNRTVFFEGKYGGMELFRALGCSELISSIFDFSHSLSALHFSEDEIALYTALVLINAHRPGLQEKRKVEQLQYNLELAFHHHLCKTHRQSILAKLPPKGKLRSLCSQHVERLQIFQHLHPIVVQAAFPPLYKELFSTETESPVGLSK
Chain of human Retinoid X Receptor beta (RXRb), RXRB (gene 6257) (P28702 whole entry, looked up, the tested form may be a part): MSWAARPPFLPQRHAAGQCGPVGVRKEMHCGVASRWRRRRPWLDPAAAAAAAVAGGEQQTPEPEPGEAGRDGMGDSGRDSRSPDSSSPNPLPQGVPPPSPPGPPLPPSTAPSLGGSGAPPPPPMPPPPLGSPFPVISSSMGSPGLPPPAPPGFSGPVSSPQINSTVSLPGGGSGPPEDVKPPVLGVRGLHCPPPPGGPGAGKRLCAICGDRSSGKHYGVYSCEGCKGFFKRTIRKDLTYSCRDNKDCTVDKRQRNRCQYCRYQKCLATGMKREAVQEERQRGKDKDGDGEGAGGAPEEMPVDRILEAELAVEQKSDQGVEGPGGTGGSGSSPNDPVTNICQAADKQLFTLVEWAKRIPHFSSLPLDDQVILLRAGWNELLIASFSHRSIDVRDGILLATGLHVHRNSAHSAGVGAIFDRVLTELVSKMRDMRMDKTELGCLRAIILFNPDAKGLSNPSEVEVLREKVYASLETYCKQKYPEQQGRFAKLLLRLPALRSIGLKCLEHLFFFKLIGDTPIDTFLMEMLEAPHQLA
Chain of Retinoic acid receptor RXR-alpha (Homo sapiens) (P19793 whole entry, looked up, the tested form may be a part): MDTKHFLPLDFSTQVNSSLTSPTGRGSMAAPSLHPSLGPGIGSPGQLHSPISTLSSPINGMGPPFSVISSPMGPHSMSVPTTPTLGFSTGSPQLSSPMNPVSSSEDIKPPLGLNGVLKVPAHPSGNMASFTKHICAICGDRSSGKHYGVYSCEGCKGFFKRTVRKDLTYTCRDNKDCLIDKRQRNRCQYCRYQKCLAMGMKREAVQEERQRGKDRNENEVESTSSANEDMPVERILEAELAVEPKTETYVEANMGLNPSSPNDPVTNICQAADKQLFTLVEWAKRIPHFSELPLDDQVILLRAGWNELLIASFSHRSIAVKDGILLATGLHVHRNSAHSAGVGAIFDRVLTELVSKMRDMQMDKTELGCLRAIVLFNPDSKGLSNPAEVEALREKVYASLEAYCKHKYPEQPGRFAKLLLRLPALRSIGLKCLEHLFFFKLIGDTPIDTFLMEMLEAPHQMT
Chain of human Vitamin D Receptor (VDR), VDR (gene 7421) (P11473 whole entry, looked up, the tested form may be a part): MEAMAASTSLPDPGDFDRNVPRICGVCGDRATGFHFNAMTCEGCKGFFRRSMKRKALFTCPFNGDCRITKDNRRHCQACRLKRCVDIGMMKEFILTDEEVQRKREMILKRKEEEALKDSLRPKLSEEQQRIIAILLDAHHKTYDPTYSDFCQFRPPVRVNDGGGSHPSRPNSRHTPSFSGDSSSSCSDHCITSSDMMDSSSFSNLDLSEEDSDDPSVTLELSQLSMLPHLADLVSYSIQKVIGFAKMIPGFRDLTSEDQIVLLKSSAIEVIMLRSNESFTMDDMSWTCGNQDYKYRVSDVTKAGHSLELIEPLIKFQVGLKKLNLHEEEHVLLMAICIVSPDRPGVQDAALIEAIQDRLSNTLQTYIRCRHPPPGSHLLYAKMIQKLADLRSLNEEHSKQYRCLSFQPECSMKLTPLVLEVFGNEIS
Chain of human RAR-related Orphan Receptor beta (RORb), RORB (gene 6096) (Q92753 whole entry, looked up, the tested form may be a part): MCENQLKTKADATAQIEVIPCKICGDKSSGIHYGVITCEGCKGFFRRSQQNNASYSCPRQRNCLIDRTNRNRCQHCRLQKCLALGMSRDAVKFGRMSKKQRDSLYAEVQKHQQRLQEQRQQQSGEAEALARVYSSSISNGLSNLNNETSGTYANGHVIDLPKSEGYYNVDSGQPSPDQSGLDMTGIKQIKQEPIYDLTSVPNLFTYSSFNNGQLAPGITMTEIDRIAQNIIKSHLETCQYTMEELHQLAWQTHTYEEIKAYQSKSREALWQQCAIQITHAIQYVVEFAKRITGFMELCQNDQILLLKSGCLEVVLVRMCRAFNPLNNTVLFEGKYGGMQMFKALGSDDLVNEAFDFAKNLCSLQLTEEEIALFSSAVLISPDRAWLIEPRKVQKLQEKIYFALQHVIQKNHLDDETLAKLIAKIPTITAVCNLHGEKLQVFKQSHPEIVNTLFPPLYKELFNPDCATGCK
Chain of human Thyroid Receptor alpha (THRa1), THRA (gene 7067) (P10827 whole entry, looked up, the tested form may be a part): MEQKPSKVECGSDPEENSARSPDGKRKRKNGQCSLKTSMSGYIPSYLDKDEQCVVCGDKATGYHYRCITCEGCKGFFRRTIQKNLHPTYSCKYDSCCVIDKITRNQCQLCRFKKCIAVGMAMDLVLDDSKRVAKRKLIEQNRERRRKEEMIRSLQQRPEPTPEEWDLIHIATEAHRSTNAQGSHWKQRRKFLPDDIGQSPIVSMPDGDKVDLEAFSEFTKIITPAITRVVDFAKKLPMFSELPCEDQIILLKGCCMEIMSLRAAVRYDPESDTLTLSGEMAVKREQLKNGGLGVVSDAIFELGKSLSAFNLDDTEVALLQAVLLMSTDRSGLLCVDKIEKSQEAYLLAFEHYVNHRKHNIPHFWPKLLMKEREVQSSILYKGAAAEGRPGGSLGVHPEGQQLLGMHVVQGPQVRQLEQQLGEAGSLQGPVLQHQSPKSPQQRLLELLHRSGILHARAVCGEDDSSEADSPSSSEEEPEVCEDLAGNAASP

Take `CCCCCCCCCCCCCc1ccccc1`: the call in [1], in experiment [2], in [3], in experiment [4] and in experiment [5] was inactive.

With `C=CC(=O)OCCCCCCCCCC`, the result in experiment [1], in [2], in experiment [3], in experiment [4], in experiment [5] and in experiment [6] was inactive.

Regarding `CCCc1ccc(O)c(OC)c1`, the result in [1], in experiment [2], in [3], in experiment [4] and in experiment [6] was inactive.

`N#CC1(N)CCCCC1`: the call in experiment [1], in experiment [3] and in experiment [4] was inactive.

Regarding `C=CC(=O)NCOCCCC`, the outcome in experiment [1], in experiment [2], in experiment [4], in [7], in [8] and in experiment [9] was inactive. Moreover, the outcome in experiment [10], in [11], in [12], in [6], in experiment [13] and in [14] was inactive. In addition, the outcome in experiment [15], in experiment [16], in experiment [17], in experiment [18] and in [19] was inactive.

For the compound `Nc1nc(N)nc(-c2ccccc2)n1`, the result in [1], in [2], in [3], in experiment [4], in [5] and in experiment [7] was inactive. In addition, the outcome in experiment [8], in experiment [9], in [10], in experiment [11], in experiment [12] and in [13] was inactive. In addition, the result in experiment [14], in experiment [16], in experiment [17], in experiment [18] and in [19] was inactive.

In the case of `COC(Cc1ccccc1)OC`, the call in experiment [1], in [2], in experiment [5] and in [6] was inactive.

On to `CC(C)OC(=O)c1ccccc1`, for which the outcome in [1], in experiment [2], in experiment [3] and in experiment [6] was inactive.

With `C=CC(=O)OCC(C)OCC(C)OCC(C)OC(=O)C=C` (configuration not stated), the outcome in experiment [1], in experiment [2], in experiment [5], in experiment [6], in [14] and in experiment [18] was inactive. For the same compound, in experiment [19], the outcome was inactive. Moreover, the AC50 in experiment [7] was 21.5 µM (active); in experiment [8], 28.9 µM (active); in experiment [9], 7.07 µM (active); in experiment [10], 8.55 µM (active); in [11] it was 20 µM (active); in experiment [12], 35.5 µM (active). The AC50 in [13] was 20 µM (active); in experiment [15] it was 16 µM (active); in [16] it was 13.2 µM (active); in experiment [17], 12.1 µM (active).

Take `CC(CC(C)C)=NO`: the result in [1], in experiment [2] and in experiment [3] was inactive.

Take `CC(C)(O)Cc1ccccc1`: the compound was classed as inactive in [1], in experiment [2] and in experiment [5].

`C=C(C)C(=O)OCCCCCCCCCCCC`: the compound was called inactive in [1], in experiment [2], in experiment [5], in experiment [7], in [8] and in experiment [9]. For the same compound, the outcome in experiment [10], in [11], in experiment [12], in experiment [6], in [13] and in experiment [14] was inactive. For the same compound, the result in experiment [15], in experiment [16], in [17], in experiment [18] and in [19] was inactive. Further, in experiment [4], the AC50 is 67.8 µM (active).
